# Compound activity as filed in PubChem.
# Shown are actives, neighbours in structure and some others; about 3.1% of the full set was active somewhere.
# CF NFkB inh: inhibitors of PAF-induced NF-kB signaling, primary screen, cell-based, GFP fluorescence, uHTS. KKLEB NF-kB-GFP reporter, GFP fluorescence overnight. inhibition, % at 5 µM. 360,000 compounds, 0.86% hits;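 active means at least 50% inhibition at 5 µM, scaled per plate between neutral and stimulator controls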;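 further: PAF is a Pseudomonas aeruginosa culture filtrate used as stimulus; plate controls were PAF-stimulated DMSO wells for no effect and unstimulated DMSO wells for full effect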
# TRPM1 prom inh: inhibitors of MITF-dependent TRPM1 promoter reporter, primary screen, cell-based, SK-MEL-5, single point, luciferase. inhibition, % at 12.5 µM. 330,000 compounds, 0.83% hits. SK-MEL-5 TRPM1 promoter luciferase, 24 h. AID 488899, 2010;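 active means mean inhibition across replicates of 60% or more, whatever share of single replicates reaches that level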
# ABHD5-PLIN5 inh: ABHD5-PLIN5 interaction inhibitors, primary screen, cell lysate, split luciferase complementation, luminescence. Perilipin-5 (Homo sapiens) + 1-acylglycerol-3-phosphate O-acyltransferase ABHD5 (Homo …. Split G. princeps luciferase complementation, 4 h. inhibition, % at 4 µM. 360,000 compounds, 0.78% hits. AID 602281, 2012;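 active means inhibition above the mean inhibition across every tested compound plus 3 SD, cut at about 22% in these data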;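 further: 0% = DMSO only wells and the 100% control is not disclosed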
# Target sequence (Q00G26 whole entry, looked up): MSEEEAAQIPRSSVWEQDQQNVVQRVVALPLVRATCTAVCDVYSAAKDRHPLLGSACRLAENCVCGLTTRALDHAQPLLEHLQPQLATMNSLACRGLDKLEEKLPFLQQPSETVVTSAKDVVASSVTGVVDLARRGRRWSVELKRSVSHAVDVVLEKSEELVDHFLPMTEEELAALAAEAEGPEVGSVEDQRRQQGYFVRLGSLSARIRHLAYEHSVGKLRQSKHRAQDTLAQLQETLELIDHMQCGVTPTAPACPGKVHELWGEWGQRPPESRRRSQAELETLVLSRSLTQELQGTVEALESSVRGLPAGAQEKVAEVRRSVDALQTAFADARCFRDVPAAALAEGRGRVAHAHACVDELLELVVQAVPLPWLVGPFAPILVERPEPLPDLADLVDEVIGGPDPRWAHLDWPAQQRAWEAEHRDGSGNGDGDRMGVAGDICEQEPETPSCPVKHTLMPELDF
# Target sequence (Q8WTS1 whole entry, looked up): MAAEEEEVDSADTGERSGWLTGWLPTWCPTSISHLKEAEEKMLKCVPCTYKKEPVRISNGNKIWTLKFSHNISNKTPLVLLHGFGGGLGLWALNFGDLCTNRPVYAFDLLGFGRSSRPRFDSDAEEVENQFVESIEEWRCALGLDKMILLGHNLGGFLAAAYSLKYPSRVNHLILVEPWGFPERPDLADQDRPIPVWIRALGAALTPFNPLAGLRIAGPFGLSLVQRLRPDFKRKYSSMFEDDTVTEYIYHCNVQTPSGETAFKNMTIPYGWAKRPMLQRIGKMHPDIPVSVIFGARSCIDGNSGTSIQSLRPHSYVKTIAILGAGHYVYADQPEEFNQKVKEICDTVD
# KKLEB tox: cytotoxicity in KKLEB CF airway cells, primary screen, cytotoxicity control for CF NF-kB inhibitor project, cell-based, uHTS, fluorescence assay plates | activity change (cytotoxicity), % at 5 µM | 360,000 compounds, 0.36% hits | AID 602141, 2011 | KKLEB CF airway cells viability, ATPlite luminescence, overnight; active compounds read low; cells stimulated with P. aeruginosa culture filtrate;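 active means corrected activity change at or below -50% at 5 µM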
# Peg3 promoter: Peg3 promoter-driven luciferase inhibitors, primary screen, cell-based, HeLa, luciferase luminescence; inhibition, % at 20 µM; 360,000 compounds, 1.7% hits; HeLa PEG-Prom luciferase reporter, overnight;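 active means inhibition of at least 50% at 20 µM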
# HIF-2a inh: HIF-2a reporter inhibitors, primary screen, luminescence, 786-0 RCC cells. AID 624352, 2012. inhibition, % at 18.8 µM. 360,000 compounds, 0.72% hits. 786-0 RCC cells HIF-2a reporter, luciferase luminescence, overnight;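 active means inhibition of the luminescence signal of 40% or more relative to plate controls, in a single-dose primary screen at 18.75 µM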
# Mdm2 MdmX conf: retested Mdm2-MdmX interaction blockers, confirmation, cell-based, luminescence, single concentration, set 2; shares compounds with HIF-2a inh; SaOS-2 split-luciferase Mdm2/MdmX complementation; inhibition, % at 8 µM; 740 compounds, 99% hits; AID 504601, 2011;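 active means mean inhibition of the luminescence signal across two replicates at or above 26 percent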
# HIF-2a inh conf: HIF-2a reporter inhibitor retest, confirmation, luminescence, 786-0 RCC cells. HIF-2a luciferase reporter luminescence, overnight. 1,800 compounds, 56% hits. inhibition, % at 18.8 µM. AID 651580, 2012. shares compounds with HIF-2a inh;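 active means mean inhibition across four replicates of at least 40 percent at the single tested concentration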
# HIF-1a cs: HIF-1a luciferase reporter signal reduction – MiaPaCa-2 cells, single concentration, counter-screen for HIF-2a inhibitor project, confirmation; inhibition, % at 18.8 µM; MiaPaCa-2 HIF-1a luciferase reporter, desferoxamine, overnight; shares compounds with HIF-2a inh; 1,800 compounds, 72% hits;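 active means mean inhibition of the reporter signal across four replicates at the single tested dose of 50% or more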
# * hit, by the source's call; x = no result shown.
SMILES,CF NFkB inh,TRPM1 prom inh,ABHD5-PLIN5 inh,KKLEB tox,Peg3 promoter,HIF-2a inh,HIF-2a inh conf,HIF-1a cs,others
O=C(c1ccc(OC2CCN(CCO)CC2)cc1)N1CCCC1,5,0,1,-6,0,3,x,x,
CCCCS(=O)(=O)/C=C\C=C/S(=O)(=O)CCCC,84*,104*,84*,-71*,102*,93*,x,x,Mdm2 MdmX conf=102*
CC[C@@H](C)[C@H](CNC)NC[C@@H](Cc1cccc2ccccc12)NCCc1cccc(C(F)(F)F)c1,29,98*,6,-48,103*,15,x,x,Mdm2 MdmX conf=103*
O=C1CCN(Cc2ccccc2)CCN1[C@H](CO)c1ccccc1,-17,5,1,0,-4,6,x,x,
c1ccc(-n2nnnc2Sc2ncnc3sc4c(c23)CCCC4)cc1,82*,63*,7,-52*,68*,41*,15,62*,
Cc1nc(C)c(C(=O)Nc2ncc([N+](=O)[O-])s2)o1,-4,36,-2,-2,38,56*,59*,35,
CCOC(=O)COc1ccc(S(=O)(=O)Nc2cccc(SC)c2)cc1,4,-3,1,-3,1,50*,18,-1,
O=C(O)c1cccc(N/N=C/c2cc(Br)cc(Br)c2O)c1,1,-15,1,6,-219,-174,x,x,
O=C(Cc1ccc(Cl)cc1)Nc1cccnc1Cl,-12,x,-12,2,4,-17,x,x,
CNc1cncc(-c2ccc(F)c(F)c2)n1,3,x,9,2,-28,-26,x,x,
COC(=O)Cc1ccc(NC(=O)c2ccc(C(C)(C)C)cc2)cc1,5,59,-13,-8,-44,90*,94*,40,
N#C/C(=C\c1ccc([N+](=O)[O-])o1)c1nc2ccccc2[nH]1,x,x,x,x,x,x,x,x,Mdm2 MdmX conf=103*
CCCCCCCCCCOC(=O)Cn1c(COc2ccc(Cl)cc2)[n+](C)c2ccccc21,12,28,10,1,98*,19,x,x,Mdm2 MdmX conf=103*
O=[N+]([O-])c1ccc(O)c(/C=N/Nc2nn[nH]n2)c1,5,-4,9,7,-10,7,x,x,
COc1ccc(OC)c(Nc2nc(NCCO)c3ccccc3n2)c1,-47,-8,7,4,14,8,x,x,
CCS(=O)(=O)c1ncc(Cl)c(C(=O)Nc2ccc(S(=O)(=O)N3CCCC(C)C3)cc2)n1 (stereo not given),97*,104*,13,-109*,105*,89*,98*,106*,Mdm2 MdmX conf=103*
Cc1ccc(/C=C2\CCOC2=O)cc1,-8,-5,1,12,-48,-66,x,x,
CC[C@]1(C(=O)OC)[C@H]2C(=O)N(Cc3ccccc3)C(=O)[C@H]2[C@H]2CN=C(SCc3ccc(C)cc3)N21,-2,-4,-2,7,14,7,x,x,Mdm2 MdmX conf=97*
O=C(O)CC(C(=O)Nc1ccc(F)cc1)C1CCCO1 (stereo not given),1,-1,2,-1,3,11,x,x,
CCC[C@H](CN[C@@H](CNC)[C@H](C)CC)NCCc1cc(C(F)(F)F)cc(C(F)(F)F)c1,13,103*,6,-49,99*,12,x,x,Mdm2 MdmX conf=103*
O=[N+]([O-])c1cc(S(=O)(=O)NCCCN2CCOCC2)ccc1Cl,13,5,2,-1,28,9,x,x,
COc1ccc([C@H]2C[C@H](O)[C@@H](n3cc(-c4ccc(F)cc4)nn3)CN2Cc2cccs2)cc1,39,x,-10,-27,69*,77*,30,104*,
Cn1nc(C(=O)NCc2ccccc2)c2c1-c1ccccc1S(=O)(=O)C2,-1,-13,-4,-8,6,10,x,x,
CN(C)CCCCOc1ccc(F)cc1,-21,-11,-7,4,-9,10,x,x,
Cc1ccc(COc2ccc(CNCCCN3CCCCCC3=O)cc2)cc1,-2,-74,11,-6,-121,-41,x,x,
SMILES,CF NFkB inh,TRPM1 prom inh,ABHD5-PLIN5 inh,KKLEB tox,Peg3 promoter,HIF-2a inh,HIF-2a inh conf,HIF-1a cs,others
CCOC(=O)CSCc1nc(-c2ccc(Cl)cc2)oc1C,2,-5,1,1,2,50*,54*,44,
CCOC(=O)c1c(C2CC2)csc1NC(=O)COC(=O)c1ccc[n+]([O-])c1,-15,-2,3,6,-7,11,x,x,
O=c1ccc(=O)n(-c2ccccc2)[nH]1,-1,-4,1,-8,18,9,x,x,
CSC1=NC=C(C#N)C2=NC(c3c(Cl)cccc3Cl)NN12 (stereo not given),-12,x,14,1,-8,65*,1,5,
Nc1c(C(=O)NCc2ccc3c(c2)OCO3)nnn1Cc1ccc(Br)cc1,14,3,1,-16,1,23,x,x,
COc1ccc(NC(=O)c2cc(CC(C)C)nc3ccccc23)cc1,5,3,-26,2,7,12,x,x,Mdm2 MdmX conf=98*
COc1cccc(C(=O)C(C#N)=C(SC)SC)c1,66*,82*,8,-58*,102*,80*,91*,29,
CSC(SC)=C(C#N)C(=O)c1ccccc1,26,65*,-4,-50*,99*,90*,89*,-5,
COc1ccc2c(n1)Sc1nc3ccccc3nc1N2,-93,5,-4,8,-75,92*,-246,-22,
